From PubChem BioAssay (NCI)
About 79,000 compounds went through this panel and 15% of them were active in at least one assay; those are over-represented in the sample as a whole. No stated cut-off is given here; in the data, active means growth inhibition above about 70%; inactive means the rest.

How the values were obtained:
[1] = NCI Yeast Anticancer Drug Screen. Data for the rad50 strain (AID 155);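 further: 0% = growth of vehicle-only cultures of the same strain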; settings: S. cerevisiae rad50 strain growth inhibition; at 50.0 µM; stronger effect = higher value
In short: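 Compounds were tested on a yeast strain with an engineered DNA damage repair alteration; the reported value is growth inhibition normalised to vehicle treatment.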

[2] = NCI Yeast Anticancer Drug Screen. Data for the mec2-1 strain (AID 157); settings: S. cerevisiae mec2-1 strain, at 50.0 µM, stronger effect = higher value
In short: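 Yeast mec2-1 mutant treated with compound. Readout: growth inhibition vs vehicle controls.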

[3] = NCI Yeast Anticancer Drug Screen. Data for the sgs1 mgt1 strain (AID 161);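 further: 0% = growth of cultures given vehicle only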; settings: S. cerevisiae sgs1 mgt1 strain, at 50.0 µM, stronger effect = higher value
In short: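 Mutant yeast exposed to compound; growth scored against vehicle-only wells.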

[4] = NCI Yeast Anticancer Drug Screen. Data for the cln2 rad14 strain (AID 165);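 further: 0% = growth equal to vehicle treated cultures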; settings: S. cerevisiae cln2 rad14 strain, at 50.0 µM, stronger effect = higher value
In short: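 cln2 rad14 yeast strain; compound exposure; growth inhibition read vs vehicle controls.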

[5] = NCI Yeast Anticancer Drug Screen. Data for the bub3 strain (AID 167); settings: S. cerevisiae bub3 mutant strain, at 50.0 µM, stronger effect = higher value
In short: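 Growth of a checkpoint-deficient yeast mutant is measured after compound exposure. Values represent inhibition relative to vehicle.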

[6] = NCI Yeast Anticancer Drug Screen. Data for the mlh1 rad18 strain (AID 175); settings: S. cerevisiae mlh1 rad18 strain growth inhibition; at 50.0 µM; stronger effect = higher value
In short: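 Yeast w/ defined DNA-repair lesions; compound exposure; growth vs vehicle controls → % inhibition.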

Measured: growth inhibition

O=C1C2=Nc3ccccc3C(O)N2c2ccccc21 (stereo unspecified)
inactive: [1] 12.8% | [2] 22.4% | [3] 12% | [4] 47.4% | [5] 17.3% | [6] 8.75%

CCCCOC(=O)COc1ccc2c(C)c(CCN(CC)CC)c(=O)oc2c1
inactive: [1] -13.1% | [2] -34.1% | [3] 1.25% | [4] -7.55% | [5] -21.8% | [6] -2.5%

CCCCC1=C(C)C/C(=N/Nc2ccc([N+](=O)[O-])cc2[N+](=O)[O-])C(C)C1CCCC (stereo unspecified)
inactive: [1] 3.7% | [2] 2.8% | [3] -13.6% | [4] 8.15% | [5] 3.3% | [6] 21.9%

CCC1NC(=O)C(NC(=O)c2ncccc2O)C(C)OC(=O)C(c2ccccc2)NC(=O)C2CC(=O)CCN2C(=O)C(Cc2ccccc2)N(C)C(=O)C2CCCN2C1=O (stereo unspecified)
inactive: [1] -6.9% | [2] -32.6% | [3] -29.1% | [4] -17.4% | [5] -6.45% | [6] 0.3%

CC(=O)OCC1OC(N=[N+]=[N-])C(OC(C)=O)C(OC(C)=O)C1OC1OC(COC(C)=O)C(OC(C)=O)C(OC(C)=O)C1OC(C)=O (stereo unspecified)
inactive: [1] -19.1% | [2] -29.9% | [3] -16.2% | [4] -0.35% | [5] 5.55% | [6] -17.1%

Oc1ccccc1-c1nnc2n1N=C(c1ccc(-c3ccccc3)cc1)CS2
inactive: [1] 32.5% | [2] -12.3% | [3] 23.4% | [4] 20.3% | [5] -6.95% | [6] 7.55%

O=C(O)CCCCC1CCSS1 (stereo unspecified)
inactive: [1] 32.2% | [2] 15.8% | [3] 46% | [4] 20.1% | [5] 25.5% | [6] 20.9%

CC(=O)Nc1c(Nc2ccccc2)[nH]c(C)nc1=S
inactive: [1] -5.55% | [2] -9.35% | [3] -0.25% | [4] -17.4% | [5] -3.1% | [6] -9.8%

OCCCCC1COC(c2ccccc2)O1 (stereo unspecified)
inactive: [1] 2.55% | [2] -14.6% | [3] -10.9% | [4] -35% | [5] -16.6% | [6] 1.1%

CCN(CC)CCn1c(C(C)(C)C)nc2ccccc21
inactive: [1] -9.15% | [2] -20.8% | [3] -24.1% | [4] -6.25% | [5] -15.8% | [6] -10.9%

CS(=O)(=O)CCC(Nc1ccc([N+](=O)[O-])cc1[N+](=O)[O-])C(=O)O (stereo unspecified)
inactive: [1] 4.7% | [2] 6.1% | [3] 22.1% | [4] 4.25% | [5] 5.6% | [6] -11.7%

COc1ccc(C2OC3=C(Nc4ccc([N+](=O)[O-])cc4N3)C2=O)cc1 (stereo unspecified)
inactive: [1] -7.25% | [2] -19.3% | [3] -16.8% | [4] -5.35% | [5] -37.9% | [6] -5.8%

CC1CCC2(C)CCC3(C)C(=CCC4C5(C)CCC(O)C(C)(C)C5CCC43C)C2C1C (stereo unspecified) (tested in a mixture with another compound)
inactive: [1] 23.8% | [2] -20.8% | [3] 9.95% | [4] -5.8% | [5] 0.6% | [6] 17.1%

OCC1NCCC(O)C1OC1OC(CO)C(O)C(O)C1O (stereo unspecified)
inactive: [1] 5.25% | [2] -22.1% | [3] -0.65% | [4] -2.75% | [5] -5.7% | [6] -18.6%

Nc1nc(N)c(N=Nc2ccc(C(=O)O)c(O)c2)c(N)n1
inactive: [1] 5.5% | [2] 3.5% | [3] -0.7% | [4] 12.8% | [5] -11.9% | [6] 13%

COc1ccc(CCN2CN=C(Sc3ccc([N+](=O)[O-])cc3Cl)NC2)cc1OC
inactive: [1] 11% | [2] -11.2% | [3] 7.55% | [4] 10% | [5] 21.9% | [6] 11.1%

COc1ccc(-c2c3nc(c(-c4ccc(OC)cc4)c4[n-]c(c(-c5ccc(OC)cc5)c5nc(c(-c6ccc(OC)cc6)c6[n-]c2c2ccccc62)-c2ccccc2-5)c2ccccc42)-c2ccccc2-3)cc1.[Zn+2]
inactive: [1] -21.1% | [2] -18.7% | [3] -29.9% | [4] 6.75% | [5] 16.6% | [6] -22.1%

NNc1ncnc2c1ncn2Cc1ccccc1
inactive: [1] 1.65% | [2] -3.1% | [3] 1.75% | [4] -2.05% | [5] -22.6% | [6] -14.4%

c1ccc(-c2nn(-c3ccccc3)[n+](-c3ccccc3)n2)cc1
inactive: [1] 5.4% | [2] 1.15% | [3] 21.9% | [4] 24.1% | [5] 30.7% | [6] 4.35%

Clc1ccnnc1Cl
inactive: [1] -17.7% | [2] -30.8% | [3] -43% | [4] 13.2% | [5] -37.5% | [6] -15.7%

CCCCC(=O)N/N=C/c1ccccc1OCC
inactive: [1] -7% | [2] 0.05% | [3] 0.6% | [4] -3.3% | [5] -9.9% | [6] -7.6%

CCOC(=O)Cn1c(=O)c2ccccc2c2cc([N+](=O)[O-])ccc21
inactive: [1] -6.45% | [2] 11.3% | [3] 13.2% | [4] 5.95% | [5] -3.65% | [6] -11.7%

O=[N+]([O-])c1cc(Cl)cc2cc(Br)cnc12
inactive: [1] 4.2% | [2] 15.3% | [3] -19.9% | [4] 3.8% | [5] 10.5% | [6] 4.4%

CCN(CC)c1nc(N(C)C)nc(N(C)C)n1
inactive: [1] -9% | [2] -4.3% | [3] 2.15% | [4] -7.25% | [5] 18.7% | [6] 7%

C/C(=C1/CCOC1=O)c1cccc(/C(C)=C2\CCOC2=O)c1
inactive: [1] 3.9% | [2] 3.55% | [3] -3.05% | [4] -29.4% | [5] 5.35% | [6] 2.75%

O=S(=O)(O)c1cc(N=Nc2cc(S(=O)(=O)O)c3cccnc3c2O)ccc1/C=C/c1ccc(N=Nc2cc(S(=O)(=O)O)c3cccnc3c2O)cc1S(=O)(=O)O.[Na+].[Zn+2]
inactive: [1] -15.2% | [2] -8.65% | [3] -9.85% | [4] -75.6% | [5] -44% | [6] -86.7%

CC(/C=C/c1ccccc1)=N\NC(=O)c1ccccc1
inactive: [1] 44.8% | [2] 5.3% | [3] -5.4% | [4] 4.3% | [5] -15.1% | [6] -47.1%

OCc1cc2ccc3ccccc3c2[nH]1
inactive: [1] 25.3% | [2] 24.9% | [3] 47.9% | [4] 2.65% | [5] 25.5% | [6] 25.6%

Oc1c(Cl)cc(Cl)cc1/C=N/c1nc(-c2ccc(Cl)cc2)cs1
inactive: [1] 52.1% | [2] 26.1% | [3] 61.3% | [4] 28.1% | [5] 38.8% | [6] 35%

CC(=O)Oc1ccccc1C(OC(C)=O)OC(C)=O
inactive: [1] 31.8% | [2] 5.2% | [3] 12.5% | [4] -20.1% | [5] 2.05% | [6] 34.4%

O=C1CC2COc3ccccc3C2=NN1c1ccccc1 (stereo unspecified)
inactive: [1] 13.6% | [2] 4.3% | [3] 4.7% | [4] 1.35% | [5] -4.15% | [6] 10.2%

CCCCCC(CCCCC)=C(C#N)C(=O)OCC
inactive: [1] -6.15% | [2] 21.1% | [3] 7.55% | [4] -19.4% | [5] 19.9% | [6] 25.8%

Cc1ccc(/C=C/C(=N/NC(=O)c2ccccc2)C(C)CN(C)C)cc1 (stereo unspecified)
inactive: [1] 6.6% | [2] 5.65% | [3] 6.45% | [4] -11.2% | [5] 0.25% | [6] 12.9%

O=C(O)CNC(=O)CNC(=O)C(CCC(=O)OCc1ccccc1)NC(=O)OCc1ccccc1 (stereo unspecified)
inactive: [1] 27.2% | [2] 12.3% | [3] 14.4% | [4] 9.3% | [5] 6.2% | [6] 15.2%

COc1ccc(/C=N/O)cc1OC
inactive: [1] -1.8% | [2] 14.8% | [3] -2.15% | [4] 11.8% | [5] 10.9% | [6] 5.95%

CC1=NCC(=O)N1
inactive: [1] -10.2% | [2] 1.5% | [3] -1.1% | [4] -11.8% | [5] -6.1% | [6] -4%

Cc1cc([N+](=O)[O-])ccc1NC(=O)C(=O)C(C(=O)c1ccccc1-c1ccccc1)C1OC(=O)c2ccccc21 (stereo unspecified)
inactive: [1] 12% | [2] 12.4% | [3] -5.4% | [4] -52% | [5] 6.8% | [6] 41.5%

CC1OC(OC2CCc3c(O)c4c(c(O)c3C2)C(=O)c2ccccc2C4=O)CC(N)C1O (stereo unspecified)
inactive: [1] 5.25% | [2] 8.9% | [3] 5.85% | [4] 14.8% | [5] -1.85% | [6] -2.15%

Cc1ccc(-c2c(C#N)c(-c3ccccc3)n(NS(=O)(=O)c3ccccc3)c(=O)c2C#N)cc1
inactive: [1] 42.1% | [2] 49.8% | [3] 47.1% | [4] 51.2% | [5] 49.6% | [6] 51.1%

C/C=C\C=N\NC(=O)C(=O)N/N=C/C=C\C
inactive: [1] 0.9% | [2] -17.1% | [3] -7.55% | [4] -56.5% | [5] -8.5% | [6] -0.75%

COc1ccccc1-n1c(O)c(N=Nc2ccccc2)c(=O)n(-c2ccc(C)cc2)c1=S
inactive: [1] 38.3% | [2] -8.95% | [3] 66.8% | [4] -10.8% | [5] -2.2% | [6] 12.8%
